p47phox inh – p47phox/p22phox peptide binding inhibitors, primary screen, biochemical, uHTS, NADPH oxidase regulatory subunit; Neutrophil cytosol factor 1 (Homo sapiens), P14598; fluorescence polarization, 2 h; inhibition, % at 24.7 µM; 220,000 tested, 0.53% active;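 active = inhibition above about 30%, limit read from the data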
Target sequence (P14598 whole entry, looked up): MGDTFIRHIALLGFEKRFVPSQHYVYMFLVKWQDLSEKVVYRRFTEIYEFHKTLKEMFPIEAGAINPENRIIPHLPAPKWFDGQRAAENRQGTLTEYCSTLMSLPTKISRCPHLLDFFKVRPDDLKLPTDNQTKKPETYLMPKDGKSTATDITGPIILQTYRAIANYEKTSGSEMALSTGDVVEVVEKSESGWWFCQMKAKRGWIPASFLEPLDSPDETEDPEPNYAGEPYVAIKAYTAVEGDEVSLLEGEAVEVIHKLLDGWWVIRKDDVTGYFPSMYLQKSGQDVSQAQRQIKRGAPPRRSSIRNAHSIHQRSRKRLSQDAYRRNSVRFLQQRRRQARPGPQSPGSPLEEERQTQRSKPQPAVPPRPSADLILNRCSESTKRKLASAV
ZTA counter – counter-screen for EBNA-1 inhibitors: inhibitors of Epstein-Barr virus ZTA | ZTA-DNA binding, fluorescence polarization | inhibition, % at 11 µM | P03206 | 320,000 tested, 0.15% active; in the data active = inhibition above about 33%
PG9 binder – binders of HIV-1 gp120 antibody PG9, primary screen, biochemical, TR-FRET; TR-FRET gp120-PG9 antibody binding; inhibition, % at 6.7 µM; 360,000 tested, 0.43% active; in the data active = inhibition above about 8.5%
EBNA-1 inhibitor – EBNA-1 DNA-binding inhibitors, primary screen, biochemical, fluorescence polarization; inhibition, % at 14.8 µM; 300,000 tested, 0.34% active; AID 1950, 2009; in the data active = inhibition above about 28%
aDG glyco act – activators of alpha-DG glycosylation, primary screen, uHTS, Pro5-aDG cells, AlphaScreen; alpha-DG glycosylation AlphaScreen (IIH6); 0% Pro5, 100% B10-LARGE cell signal; activation, % at 10 µM; 360,000 tested, 0.22% active; AID 624168, 2012;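 active = activation of at least 8% versus controls, or a plate z-score of at least 8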;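 note: Pro5 are CHO cells carrying HIG-tagged alpha-DG that lacks glycosylation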
Rev-erbA mod – modulators of Rev-erb alpha DNA binding, primary screen, biochemical, FITC-DNA, fluorescence polarization, uHTS; Nuclear receptor subfamily 1 group D member 1 (Homo sapiens), P20393; Rev-erbα–FITC-DNA binding, 90 min; activity, % at 10 µM; 370,000 tested, 0.79% active; AID 1259318, 2017;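 active = activity above about 14%, limit read from the data; passing the limit was not always enough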
EBNA-1 confirm – EBNA-1 DNA-binding inhibitors, retest, confirmation, biochemical, fluorescence polarization, triplicate; shares compounds with EBNA-1 inhibitor; Recombinant EBNA-1 DBD, Cy5-DNA fluorescence polarization; inhibition, % at 14.8 µM; 830 tested, 35% active;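 active = mean inhibition across replicates above a set limit taken from the earlier primary screen, cut at about 28% in these data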
ZTA DNA inh trip – EBV Zta DNA binding inhibitors, counter-screen for EBNA-1 inhibitor project, biochemical, fluorescence polarization, triplicate. 830 tested, under 10 active. inhibition, % at 11.1 µM. shares compounds with EBNA-1 inhibitor. Zta-ZRE DNA binding, Cy5 fluorescence polarization;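 active = mean inhibition over triplicates above a set limit taken from the primary EBNA-1 screen, cut at about 37% in these data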;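 note: purified full length Zta protein with Cy5 labeled ZRE DNA probe; inhibitors lower polarization by freeing the labeled DNA probe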
Hits are given with their value; i = inactive; nt = no result shown. A selection: hits, their analogues and other compounds. The true share with any hit is near 1.9%.

SMILES	p47phox inh	ZTA counter	PG9 binder	EBNA-1 inhibitor	aDG glyco act	Rev-erbA mod	EBNA-1 confirm	ZTA DNA inh trip
CCOC(=O)CN(C(=O)CSc1nnc2c(n1)[nH]c1ccccc12)c1ccccc1	i	i	i	40	i	i	i	i
CCOc1ccccc1N(CC(=O)Nc1ccc(OC)cc1)S(=O)(=O)c1ccccc1	nt	i	i	28	i	i	i	i
COC(=O)c1cc(NC(=O)C2CCCN(S(=O)(=O)c3c(C)n[nH]c3C)C2)cc(C(=O)OC)c1 (stereo not given)	i	i	i	28	nt	i	i	i
CCOc1ccc(NC(=O)CCC(=O)N/N=C/c2ccc3c(c2)OCO3)cc1	i	i	i	35	i	i	i	i
NC(=O)c1ccc(NC(=O)COC(=O)/C=C/c2ccc3c(c2)OCO3)cc1	i	i	i	32	i	i	i	i
CCOc1ccc2nc(NCCNC(=O)Nc3ccccc3)c(C#N)cc2c1	i	i	i	34	i	i	i	i
O=c1[nH]c(CN2CCN(S(=O)(=O)c3ccc4ccccc4c3)CC2)nc2ccccc12	i	i	i	84	i	i	122	i
Cc1nc(N2N=C(c3ccc(Cl)cc3)CC2c2ccco2)sc1C(=O)N(C)C (stereo not given)	i	i	i	i	i	i	nt	nt
COc1ccccc1Nc1nn2c(=O)c3ccc(C(=O)N4CCCCC4)cc3nc2s1	nt	i	i	i	i	i	nt	nt
COc1ccc(/C=C2/NC(=O)N(CC(=O)Nc3cccc(C)c3)C2=O)cc1O	i	i	i	56	i	i	76	i
Cc1cccc(NC(=O)c2ccc(N3C(=O)C4C5C=CC(C6CC56)C4C3=O)cc2)c1 (stereo not given)	nt	i	i	57	i	i	41	i
COc1ccc(/C=C/C(=O)NC(=S)Nc2ccc(S(N)(=O)=O)cc2)cc1	i	i	i	33	i	i	39	37
O=C(N/N=C\c1ccc(CNS(=O)(=O)c2ccc(Cl)cc2)o1)C(=O)Nc1ccc(Oc2ccccc2)cc1	i	i	i	29	i	i	30	i
COc1ccc([C@H]2OC(=O)C[C@@H]2C(=O)N2CCN(c3ccccc3Cl)CC2)cc1OC	nt	nt	nt	nt	nt	i	nt	nt
COc1cc(NC(=O)C2Cc3ccccc3CN2S(C)(=O)=O)cc(OC)c1 (stereo not given)	nt	i	i	38	i	i	i	i
Cc1ccc(-n2c(SCC(=O)Nc3cc(C)on3)nc3ccccc3c2=O)cc1	i	i	i	i	i	i	nt	nt
CCOc1ccc2oc(C(=O)NNC(=O)c3ccccc3O)c(C)c2c1	nt	i	i	73	i	i	i	i
CCOC(=O)c1[nH]c2ccccc2c1NC(=O)c1ccc2c(c1)OCO2	i	i	i	32	i	i	i	i
O=C(CNC(=O)c1ccc(N2C(=O)c3ccccc3C2=O)cc1)OCC(=O)c1ccc(Cl)cc1	i	i	i	36	i	i	i	i
O=c1[nH]c(CN2CCN(S(=O)(=O)/C=C/c3ccccc3)CC2)nc2ccccc12	i	i	i	i	i	i	nt	nt
O=C(Nc1cccc(S(=O)(=O)NC2=NCCCCC2)c1)c1cc(-c2ccco2)nc2ccccc12	i	i	i	39	i	i	i	i
CC(C)(C)NC(=O)C(c1cccnc1)N(C(=O)c1cnc[nH]1)c1ccc(C(C)(C)C)cc1 (stereo not given)	nt	nt	nt	nt	nt	i	nt	nt
O=C(NCCc1ccc(Cl)cc1)C1CCC(CNc2nc(=S)[nH]c3ccccc23)CC1 (stereo not given)	i	i	i	30	i	i	32	i
CCn1c(CNC(=O)C23CC4CC(CC(C4)C2)C3)nnc1SCC(=O)Nc1nnc(C)s1	i	i	i	42	i	i	i	i
